Experimental findings from PubChem BioAssay AID1211 (NMMLSC, 2008) are described below.

Each structure is given as a SMILES string. Active and inactive are the calls of the source. How the calls were made is not given here.

In the experiment the target is Estrogen receptor (Homo sapiens) (UniProt P03372). Put plainly: displacement of fluorescent estrogen from ERalpha – cell-based, Cos7 ERalpha-GFP, flow cytometry, primary screen (AID 1211).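 Further: 0% = DMSO vehicle wells and 100% = no E2-Alexa633 signal left.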 As to conditions: fluorescent ligand competition, stronger effect = higher value. For orientation: Flow cytometry measures light scatter and fluorescence of single cells or particles in a stream.
Estrogen receptor (Homo sapiens), sequence (P03372 whole entry, looked up): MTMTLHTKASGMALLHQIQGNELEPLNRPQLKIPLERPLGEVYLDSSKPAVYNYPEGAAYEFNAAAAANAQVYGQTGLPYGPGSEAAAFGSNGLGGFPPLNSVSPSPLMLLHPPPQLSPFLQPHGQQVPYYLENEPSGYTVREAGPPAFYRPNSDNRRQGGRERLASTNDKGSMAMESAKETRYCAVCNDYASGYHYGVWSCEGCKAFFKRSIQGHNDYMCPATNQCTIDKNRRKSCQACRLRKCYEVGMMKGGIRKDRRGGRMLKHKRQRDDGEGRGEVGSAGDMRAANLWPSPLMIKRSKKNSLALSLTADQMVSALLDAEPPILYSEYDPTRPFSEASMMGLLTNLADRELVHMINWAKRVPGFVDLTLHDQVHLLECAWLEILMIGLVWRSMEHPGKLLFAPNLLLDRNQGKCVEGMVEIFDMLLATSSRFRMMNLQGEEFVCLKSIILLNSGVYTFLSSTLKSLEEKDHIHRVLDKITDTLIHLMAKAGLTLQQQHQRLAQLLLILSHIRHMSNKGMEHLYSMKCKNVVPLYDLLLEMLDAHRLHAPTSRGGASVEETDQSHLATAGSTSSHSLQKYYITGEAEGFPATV

For the compound `O=C(Nc1ccc(N2CCCC2)cc1)C(c1ccccc1)c1ccccc1`, the inhibition of ligand binding is 63% (inactive) (at 10 µM) and 7% (binding inhibition, at 0.1 µM).

Consider `Cc1ccccc1CSCC(=O)NC(=O)NCc1ccco1`, for which the inhibition of ligand binding (at 10 µM) is 53% (inactive) and the inhibition of ligand binding (binding inhibition, at 0.1 µM) was found to be 27%.

With `Cc1occc1C(=O)NCc1cccc(CNC(=O)c2ccoc2C)c1`, the inhibition of ligand binding was 39% (inactive) (at 10 µM) and 26% (binding inhibition, at 0.1 µM).

In the case of `Cc1nc2ccccc2c(=O)n1/N=C/c1c(O)ccc2oc3c(c12)CCCC3`, the inhibition of ligand binding was 48% (inactive) (at 10 µM) and 52% (binding inhibition, at 0.1 µM).

For the compound `Oc1ccc(-c2cn3c(n2)SCC3)cc1O`, the inhibition of ligand binding is 19% (inactive) (at 10 µM) and 28% (binding inhibition, at 0.1 µM).

As for `COc1ccc(-c2nc3ccc([N+](=O)[O-])cc3o2)cc1`, the inhibition of ligand binding was 28% (inactive) (at 10 µM) and 52% (binding inhibition, at 0.1 µM).

With `COc1cc(C=C(c2nc3ccccc3s2)c2nc3ccccc3s2)ccc1O`, the inhibition of ligand binding (at 10 µM) is 31% (inactive) and the inhibition of ligand binding (binding inhibition, at 0.1 µM) was found to be 35%.

On to `Oc1ccc(/C=N/n2c(-c3ccco3)csc2=Nc2cccnc2)c(O)c1`, for which the inhibition of ligand binding runs as follows: (at 10 µM) 49% (inactive); (binding inhibition, at 0.1 µM) 21%.

With `CN(/N=C/c1cccnc1)c1cnn(-c2ccc(F)c(Cl)c2)c(=O)c1Cl`, the inhibition of ligand binding (at 10 µM) was 24% (inactive) and the inhibition of ligand binding (binding inhibition, at 0.1 µM) came to 15%.

For the compound `Nc1nc2c(s1)CCc1c-2cnn1-c1ccccc1`, the inhibition of ligand binding is 13% (inactive) (at 10 µM) and 21% (binding inhibition, at 0.1 µM).

For the compound `CC(=O)c1ccc(NC(=S)N2CCC(O)CC2)cc1`, the inhibition of ligand binding reads like this: (at 10 µM) 30% (inactive); (binding inhibition, at 0.1 µM) 23%.

Take `Cc1cc2n(c1)CCn1c(C)ccc1-2`: the inhibition of ligand binding by setting is: (at 10 µM) 26% (inactive); (binding inhibition, at 0.1 µM) 53%.

On to `Cc1ccc(C(=O)Nc2nc(-c3cccnc3)cs2)o1`, for which the inhibition of ligand binding reads like this: (at 10 µM) 29% (inactive); (binding inhibition, at 0.1 µM) 20%.

`COc1nnc(-c2ccc(C(=O)N3C[C@@H]4C[C@H](C3)c3cccc(=O)n3C4)cc2)c2ccccc12`: the inhibition of ligand binding is, setting by setting: (at 10 µM) 1% (inactive); (binding inhibition, at 0.1 µM) 6%.

In the case of `O=C(Nc1nccs1)c1nc(-c2ccccc2)n(-c2ccccc2)n1`, the inhibition of ligand binding is, setting by setting: (at 10 µM) 27% (inactive); (binding inhibition, at 0.1 µM) 36%.

For `COc1ccc(C2Nc3ccccc3C(=O)N2c2ccc(F)cc2)cc1CSc1ccccn1` (stereo unspecified), the inhibition of ligand binding (at 10 µM) is 10% (inactive) and the inhibition of ligand binding (binding inhibition, at 0.1 µM) stood at 28%.

For the compound `CCCSc1nc(C)c(-c2csc(C(C#N)=C3CCCC3)n2)cc1C#N`, the inhibition of ligand binding was 37% (inactive) (at 10 µM) and 44% (binding inhibition, at 0.1 µM).

As to `Cc1nc2cc(-c3ccsc3-n3c(C)ccc3C)[nH]n2c(=O)c1Cl`, the inhibition of ligand binding was 30% (inactive) (at 10 µM) and 54% (binding inhibition, at 0.1 µM).

With `COc1ccc(N2C(=O)c3ccccc3NC2c2ccc(OC)c(CSc3ccccn3)c2)cc1` (stereo unspecified), the inhibition of ligand binding by setting is: (at 10 µM) 40% (inactive); (binding inhibition, at 0.1 µM) 19%.

On to `O=C(Cn1c(=O)n(Cc2ccco2)c(=O)c2c3c(sc21)CCCCC3)Nc1ccccc1`, for which the inhibition of ligand binding is 51% (inactive) (at 10 µM) and 39% (binding inhibition, at 0.1 µM).

As to `Cc1cc(=O)oc2c(CN3CCC(C)CC3)c(O)c(Cl)cc12`, the inhibition of ligand binding was 10% (inactive) (at 10 µM) and 6% (binding inhibition, at 0.1 µM).

Take `CN(C)C(=O)c1ccc2c(c1)C1C3CCC(C3)C1C(c1ccccc1)N2` (stereo unspecified): the inhibition of ligand binding is, setting by setting: (at 10 µM) 0% (inactive); (binding inhibition, at 0.1 µM) 24%.

Consider `COc1ccc(N=Cc2sc(O)c3ccccc23)cc1`, for which the inhibition of ligand binding is, setting by setting: (at 10 µM) 37% (inactive); (binding inhibition, at 0.1 µM) 36%.
